Results on 4 compounds are retold here after PubChem BioAssay (EPA / NIEHS).

Each structure is given as a SMILES string. Active and inactive are the calls of the source. Rule for the calls: active = hit-call score of the fitted dose curve at least 0.9, where 1 is the maximum; inactive = score below 0.9.

Broadly, the AC50 is the concentration giving half of the maximal activity seen.

Experiment [1] can be described thus: ATG_GLI_CIS: Attagene CIS-FACTORIAL HepG2 Assay for human Zinc Finger Protein GLI1 (AID 2282945). The note with it: HepG2, Attagene cis-factorial reporter mRNA, GLI element; actives raise or lower the signal. A digest of the protocol:
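Transiently transfected HepG2 cells report endogenous transcription factor activity via cis-element-driven reporter units. After 24 h compound exposure, reporter mRNA was measured by RT-PCR with capillary electrophoresis; bidirectional fitting against DMSO baseline.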

Experiment [2] in a line: ATG_ISRE_CIS: Attagene CIS-FACTORIAL HepG2 Assay for human Interferon Regulatory Factor 1 (IRF1) binding to an Interferon-Stimulated Response Element (ISRE) (AID 2282948). The note with it: HepG2 ISRE cis-reporter (Attagene), mRNA transcription readout; actives raise or lower the signal. A digest of the protocol: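 Endogenous transcription factor activity read as reporter transcript abundance via RT-PCR and capillary electrophoresis. HepG2 cells transiently transfected, 24 h chemical exposure. Gain or loss fitted against DMSO baseline.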

Experiment [3] in a line: ATG_M_32_CIS: Attagene CIS-FACTORIAL HepG2 Assay for M32 Transcription Factor (Internal Marker) (AID 2282949).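 Note: background control marker of the multiplexed CIS panel rather than a real target.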 The note with it: HepG2 Attagene cis-factorial M32 reporter, mRNA; actives raise or lower the signal. A digest of the protocol: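 Transient MRTU transfection of HepG2; 24 h compound treatment; TriZol RNA, oligo(dT) RT, reporter PCR, 6-FAM primer extension, HpaI cut, CE. Gain/loss of signal vs DMSO.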

Experiment [4] can be described thus: ATG_M_06_CIS: Attagene CIS-FACTORIAL HepG2 Assay for M06 Transcription Factor (Internal Marker) (AID 2282950). The note with it: HepG2 Attagene CIS-FACTORIAL M06 internal marker reporter; actives raise or lower the signal. A digest of the protocol: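 Internal background marker within multiplexed cis-reporter HepG2 system. Cells transiently transfected, dosed 24 h; reporter mRNA measured by RT-PCR, HpaI digestion and capillary electrophoresis. Bidirectional fit relative to DMSO.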

For experiment [5], the target named is Hypoxia-inducible factor 1-alpha (Homo sapiens) (UniProt Q16665). The experiment is described as follows: ATG_HIF1a_CIS: Attagene CIS-FACTORIAL HepG2 Assay for human Hypoxia Inducible Factor 1 (HIF1A) (AID 2282951). The note with it: HepG2 Attagene cis-factorial HIF1a reporter transcription; actives raise or lower the signal. A digest of the protocol:
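After 24 h chemical exposure of reporter-transfected HepG2 cells, reporter cDNA was PCR-amplified, labelled by 6-FAM primer extension (2 min 95 C, 20 s 68 C, 10 min 72 C), HpaI-cut (2 h, 37 C) and analysed by CE.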

Experiment [6] deals with Hepatocyte nuclear factor 6 (Homo sapiens) (UniProt Q9UBC0). The experiment is described as follows: ATG_HNF6_CIS: Attagene CIS-FACTORIAL HepG2 Assay for human Hepatocyte Nuclear Factor 6 (HNF6) (AID 2282952). The note with it: HepG2 Attagene cis-factorial HNF6 reporter transcription; actives raise or lower the signal. Put shortly: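 Readout: fluorescent reporter-transcript fragments resolved by capillary electrophoresis after RT-PCR, reflecting endogenous factor activity in transfected HepG2. Exposure 24 h. Gain or loss of signal fitted bidirectionally against DMSO.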
Hepatocyte nuclear factor 6 (Homo sapiens), sequence (Q9UBC0 whole entry, looked up, the tested form may be a part): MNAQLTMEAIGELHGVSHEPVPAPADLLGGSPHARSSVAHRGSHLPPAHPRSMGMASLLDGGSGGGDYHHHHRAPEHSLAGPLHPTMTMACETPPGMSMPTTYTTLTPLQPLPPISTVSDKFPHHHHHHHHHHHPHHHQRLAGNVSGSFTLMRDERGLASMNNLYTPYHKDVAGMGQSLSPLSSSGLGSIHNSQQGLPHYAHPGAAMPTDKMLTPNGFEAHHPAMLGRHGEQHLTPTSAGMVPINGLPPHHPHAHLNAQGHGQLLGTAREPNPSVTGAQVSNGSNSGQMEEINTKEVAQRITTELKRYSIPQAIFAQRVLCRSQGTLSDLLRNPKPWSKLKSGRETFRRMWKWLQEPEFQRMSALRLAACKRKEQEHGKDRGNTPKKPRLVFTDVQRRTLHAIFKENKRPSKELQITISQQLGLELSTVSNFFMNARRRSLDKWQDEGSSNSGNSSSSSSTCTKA

The target of experiment [7] is Heat shock factor protein 1 (Homo sapiens) (UniProt Q00613). The experiment is described as follows: ATG_HSE_CIS: Attagene CIS-FACTORIAL HepG2 Assay for human Heat Shock Transcription Factor 1 (HSE) (AID 2282953). The note with it: HepG2 HSE cis-reporter, Attagene RNA transcription; actives raise or lower the signal. A digest of the protocol:
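HepG2 cells transfected with cis-promoter reporter units sensing endogenous transcription factor activity; reporter mRNA quantified 24 h post-dose by RT-PCR and capillary electrophoresis of 6-FAM-labelled products. Bidirectional fitting against DMSO.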

Experiment [8] can be described thus: ATG_MRE_CIS: Attagene CIS-FACTORIAL HepG2 Assay for human Metal Responsive Element (MRE) (AID 2282954). The note with it: HepG2 MRE cis-reporter transcription, Attagene multiplex; actives raise or lower the signal. A digest of the protocol: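 RT-PCR/capillary electrophoresis readout of reporter mRNA, 24 h post-dosing, in HepG2 cells transfected with multiplexed cis-regulated reporter constructs. Gain or loss of signal fitted bidirectionally against DMSO baseline.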

Experiment [9] addresses Paired box protein Pax-6 (Homo sapiens) (UniProt P26367). The experiment is described as follows: ATG_Pax6_CIS: Attagene CIS-FACTORIAL HepG2 Assay for human Paired Box 6 (PAX6) (AID 2282956). The note with it: HepG2 CIS-FACTORIAL PAX6 reporter transcription, RNA readout; actives raise or lower the signal. Put shortly:
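Read-out is reporter transcript level, measured by RT-PCR with fluorescent primer extension and capillary electrophoresis after 24 h dosing of transfected HepG2 cells. Activity in either direction fitted relative to DMSO control.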

Experiment [10] can be described thus: ATG_PPRE_CIS: Attagene CIS-FACTORIAL HepG2 Assay for human Peroxisome Proliferator-activated Response Element (PPRE) (AID 2282958). The note with it: HepG2 PPRE cis-element reporter, Attagene transcription factor profiling; actives raise or lower the signal. Put shortly: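 PPRE activity in HepG2: transient cis-reporter transfection, 24 h compound incubation, reporter mRNA by RT-PCR and CE fluorescence; gain/loss fitted against DMSO.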

The nature of experiment [11]: ATG_RORE_CIS: Attagene CIS-FACTORIAL HepG2 Assay for human RAR-related Orphan Receptor Element (RORE) (AID 2282959). The note with it: HepG2 Attagene cis-factorial RORE reporter, mRNA; actives raise or lower the signal. Put shortly: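 A 24-hour exposure of transfected HepG2 hepatoma cells precedes RNA isolation and reporter RT-PCR. Labeled products are digested with HpaI and resolved by capillary electrophoresis, with gain or loss of signal scored relative to DMSO.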

Experiment [12] can be described thus: ATG_Sox_CIS: Attagene CIS-FACTORIAL HepG2 Assay for human SRY-box transcription factor (SOX) (AID 2282960). The note with it: HepG2 Attagene cis-factorial SOX reporter, mRNA; actives raise or lower the signal. Put shortly: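 HepG2, cis reporter units, 24 h exposure. Reporter mRNA: RT-PCR → FAM labelling → HpaI → CE fluorescence. Bidirectional fit vs DMSO.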

Experiment [13] concerns the target Transcription factor Sp1 (Homo sapiens) (UniProt P08047). The experiment is described as follows: ATG_Sp1_CIS: Attagene CIS-FACTORIAL HepG2 Assay for human Specificity Protein 1 (Sp1) (AID 2282961). The note with it: HepG2 Sp1 cis-reporter transcription, actives raise or lower the signal. A digest of the protocol:
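Liver-derived HepG2 cells, cis-element reporter library, 24 h treatment; RNA isolated, cDNA amplified with reporter-specific primers, FAM-labeled fragments sized on capillary analyzer. DMSO baseline, bidirectional curve fit.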

Experiment [14] can be described thus: ATG_SREBP_CIS: Attagene CIS-FACTORIAL HepG2 Assay for human Sterol Regulatory Element Binding (SREBP) (AID 2282962). The note with it: HepG2 Attagene cis-factorial SREBP reporter, mRNA; actives raise or lower the signal. A digest of the protocol:
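Endogenous SREBP activity read as cis-element-driven reporter transcript in transiently transfected HepG2, 24 h post-dosing; quantified via RT-PCR plus capillary electrophoresis of fluorescent fragments. Gain or loss of signal fitted relative to DMSO baseline.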

Experiment [15] concerns the target Signal transducer and activator of transcription 3 (Homo sapiens) (UniProt P40763). The experiment is described as follows: ATG_STAT3_CIS: Attagene CIS-FACTORIAL HepG2 Assay for human Signal Transducer and Activator of Transcription 3 (STAT3) (AID 2282963). The note with it: HepG2, Attagene cis-factorial STAT3 reporter transcription; actives raise or lower the signal. A digest of the protocol: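 Readout: fluorescent reporter mRNA fragments resolved by capillary electrophoresis. Setup: HepG2 transfected with MRTUs reporting endogenous transcription-factor activity, dosed 24 h. Gain or loss of signal fitted bidirectionally against DMSO control.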

Experiment [16] in a line: ATG_TA_CIS: Attagene CIS-FACTORIAL HepG2 Assay for human TA Basal Promoter (AID 2282964). The note with it: HepG2 Attagene CIS-factorial TA basal promoter reporter; actives raise or lower the signal. A digest of the protocol: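 HepG2 cells transiently transfected with multiple reporter units under cis promoter elements, reporting endogenous transcription factor activity; this endpoint tracks the TA basal promoter as background control. Reporter mRNA after 24 h dosing measured by RT-PCR/capillary electrophoresis; bidirectional fits versus DMSO.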

The nature of experiment [17]: ATG_PBREM_CIS: Attagene CIS-FACTORIAL HepG2 Assay for human Phenobarbital-responsive Enhancer Module (PBREM) (AID 2282955). The note with it: HepG2 PBREM cis-reporter, Attagene multiplexed transcription; actives raise or lower the signal. Put shortly: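 Measures endogenous factor action on a phenobarbital-responsive enhancer module. HepG2 transiently carrying cis reporters, 24 h treatment, mRNA read-out by RT-PCR plus capillary electrophoresis.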

Experiment [18] is described as follows: ATG_PXRE_CIS: Attagene CIS-FACTORIAL HepG2 Assay for human Pregnane X Receptor Element (PXRE) (AID 2282957). The note with it: HepG2 Attagene CIS-FACTORIAL PXRE reporter, mRNA; actives raise or lower the signal. Put shortly: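 Read-out: fluorescence of reporter-specific RT-PCR products resolved by capillary electrophoresis, fitted bidirectionally relative to DMSO. Human HepG2 liver cells carried transfected cis-promoter reporter units and were exposed to chemicals for 24 h.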

Paired box protein Pax-6 (Homo sapiens), sequence (P26367 whole entry, looked up): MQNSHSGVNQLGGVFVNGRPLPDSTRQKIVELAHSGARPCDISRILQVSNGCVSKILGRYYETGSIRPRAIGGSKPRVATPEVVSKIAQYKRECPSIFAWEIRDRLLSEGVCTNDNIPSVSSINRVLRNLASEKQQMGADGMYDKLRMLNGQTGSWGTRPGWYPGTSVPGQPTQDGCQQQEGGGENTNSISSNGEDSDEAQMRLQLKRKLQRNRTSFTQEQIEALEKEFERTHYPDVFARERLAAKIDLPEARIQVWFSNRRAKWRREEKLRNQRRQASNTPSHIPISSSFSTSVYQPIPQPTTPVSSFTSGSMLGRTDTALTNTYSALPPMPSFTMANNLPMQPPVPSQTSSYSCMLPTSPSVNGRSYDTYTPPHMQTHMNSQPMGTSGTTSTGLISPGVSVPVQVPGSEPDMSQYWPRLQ
Hypoxia-inducible factor 1-alpha (Homo sapiens), sequence (Q16665 whole entry, looked up): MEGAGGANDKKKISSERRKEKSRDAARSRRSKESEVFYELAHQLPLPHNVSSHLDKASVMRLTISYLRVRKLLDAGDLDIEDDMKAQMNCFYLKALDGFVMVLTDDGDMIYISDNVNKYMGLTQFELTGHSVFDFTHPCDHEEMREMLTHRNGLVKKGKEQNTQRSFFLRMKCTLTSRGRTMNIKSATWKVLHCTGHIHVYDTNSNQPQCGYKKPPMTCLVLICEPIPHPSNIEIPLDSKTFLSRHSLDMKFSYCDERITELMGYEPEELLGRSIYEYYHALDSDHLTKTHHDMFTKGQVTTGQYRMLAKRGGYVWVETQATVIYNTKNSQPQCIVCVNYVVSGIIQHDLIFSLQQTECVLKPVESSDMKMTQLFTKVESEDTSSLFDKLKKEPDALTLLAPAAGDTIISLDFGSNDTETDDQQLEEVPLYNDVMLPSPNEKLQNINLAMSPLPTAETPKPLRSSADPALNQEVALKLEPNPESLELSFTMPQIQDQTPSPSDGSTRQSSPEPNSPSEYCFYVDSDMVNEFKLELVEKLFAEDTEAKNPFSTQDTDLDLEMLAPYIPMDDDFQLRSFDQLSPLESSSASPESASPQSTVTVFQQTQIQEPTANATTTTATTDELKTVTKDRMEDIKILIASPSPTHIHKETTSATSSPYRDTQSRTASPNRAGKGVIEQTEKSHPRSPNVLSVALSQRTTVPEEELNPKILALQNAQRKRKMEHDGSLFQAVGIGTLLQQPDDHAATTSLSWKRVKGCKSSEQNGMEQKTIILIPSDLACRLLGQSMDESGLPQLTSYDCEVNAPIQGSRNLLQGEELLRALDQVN
Heat shock factor protein 1 (Homo sapiens), sequence (Q00613 whole entry, looked up): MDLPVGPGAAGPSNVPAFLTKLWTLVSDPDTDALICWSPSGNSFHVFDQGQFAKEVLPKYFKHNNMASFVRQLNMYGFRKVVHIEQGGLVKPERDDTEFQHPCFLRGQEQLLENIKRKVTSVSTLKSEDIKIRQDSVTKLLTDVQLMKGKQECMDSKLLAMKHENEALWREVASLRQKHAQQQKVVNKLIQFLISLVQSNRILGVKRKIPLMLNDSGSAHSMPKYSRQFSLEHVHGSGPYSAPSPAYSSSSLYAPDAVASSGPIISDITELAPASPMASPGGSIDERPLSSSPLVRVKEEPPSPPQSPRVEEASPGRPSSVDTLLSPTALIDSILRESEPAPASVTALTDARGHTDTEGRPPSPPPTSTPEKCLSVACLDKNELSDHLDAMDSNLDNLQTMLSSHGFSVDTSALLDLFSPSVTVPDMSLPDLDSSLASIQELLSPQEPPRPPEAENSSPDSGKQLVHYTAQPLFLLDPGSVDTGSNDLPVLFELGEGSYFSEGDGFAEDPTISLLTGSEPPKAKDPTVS
Transcription factor Sp1 (Homo sapiens), sequence (P08047 whole entry, looked up, the tested form may be a part): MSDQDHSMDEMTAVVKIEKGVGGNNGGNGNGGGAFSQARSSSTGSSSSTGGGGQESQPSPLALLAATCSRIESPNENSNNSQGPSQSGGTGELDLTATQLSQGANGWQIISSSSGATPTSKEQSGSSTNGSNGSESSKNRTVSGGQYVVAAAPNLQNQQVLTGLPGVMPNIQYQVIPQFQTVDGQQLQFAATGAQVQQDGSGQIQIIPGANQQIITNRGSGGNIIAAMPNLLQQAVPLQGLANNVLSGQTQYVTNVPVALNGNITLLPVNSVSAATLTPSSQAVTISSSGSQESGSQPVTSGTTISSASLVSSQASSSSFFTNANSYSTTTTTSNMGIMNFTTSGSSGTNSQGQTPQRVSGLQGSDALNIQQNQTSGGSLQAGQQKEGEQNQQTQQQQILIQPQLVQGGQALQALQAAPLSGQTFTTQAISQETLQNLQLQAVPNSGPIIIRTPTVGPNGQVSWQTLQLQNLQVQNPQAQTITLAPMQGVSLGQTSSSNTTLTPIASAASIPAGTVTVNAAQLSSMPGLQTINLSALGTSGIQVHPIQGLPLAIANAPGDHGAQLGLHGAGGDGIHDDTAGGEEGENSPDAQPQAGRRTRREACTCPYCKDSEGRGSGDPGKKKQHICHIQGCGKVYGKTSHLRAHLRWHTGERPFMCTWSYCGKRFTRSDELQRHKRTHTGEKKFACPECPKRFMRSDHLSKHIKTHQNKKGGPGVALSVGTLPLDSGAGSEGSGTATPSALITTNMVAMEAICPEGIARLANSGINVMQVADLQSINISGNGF
Signal transducer and activator of transcription 3 (Homo sapiens), sequence (P40763 whole entry, looked up, the tested form may be a part): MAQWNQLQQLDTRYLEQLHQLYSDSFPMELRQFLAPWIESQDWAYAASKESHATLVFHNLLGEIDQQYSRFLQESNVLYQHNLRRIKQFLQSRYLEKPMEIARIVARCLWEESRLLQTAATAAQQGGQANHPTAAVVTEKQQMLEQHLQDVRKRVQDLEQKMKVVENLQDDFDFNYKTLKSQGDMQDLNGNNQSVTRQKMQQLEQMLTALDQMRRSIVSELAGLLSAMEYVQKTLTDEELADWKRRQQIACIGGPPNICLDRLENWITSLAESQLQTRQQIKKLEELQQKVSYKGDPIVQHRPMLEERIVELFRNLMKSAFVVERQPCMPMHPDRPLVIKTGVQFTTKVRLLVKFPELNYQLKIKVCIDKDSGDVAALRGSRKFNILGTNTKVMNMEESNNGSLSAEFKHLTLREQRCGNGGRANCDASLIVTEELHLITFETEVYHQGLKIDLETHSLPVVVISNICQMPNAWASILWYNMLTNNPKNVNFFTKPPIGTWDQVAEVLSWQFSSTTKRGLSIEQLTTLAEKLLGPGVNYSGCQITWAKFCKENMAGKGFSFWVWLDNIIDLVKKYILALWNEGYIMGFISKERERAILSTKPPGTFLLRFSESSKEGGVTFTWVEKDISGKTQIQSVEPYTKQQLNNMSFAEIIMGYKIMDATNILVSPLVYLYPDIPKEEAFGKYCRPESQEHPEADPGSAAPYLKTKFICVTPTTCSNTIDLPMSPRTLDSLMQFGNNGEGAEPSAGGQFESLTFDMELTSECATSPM

For `O=[N+]([O-])C(CO)(CO)CO`, the compound was called inactive in [1], in [2], in experiment [3], in [4], in experiment [5] and in experiment [6]. The result in experiment [7], in experiment [8], in [9], in [10], in experiment [11] and in experiment [12] was inactive. In addition, the outcome in [13], in experiment [14], in experiment [15] and in experiment [16] was inactive.

For the compound `C[C@]12C=CC(=O)C=C1CC[C@@H]1[C@@H]2C(=O)C[C@@]2(C)[C@H]1CC[C@]2(O)C(=O)CO`, the compound was called inactive in experiment [1], in [2], in [3], in [4], in experiment [5] and in experiment [7]. Also, the compound was classed as inactive in experiment [8], in [17], in [9], in experiment [11], in experiment [12] and in experiment [13]. Moreover, the call in experiment [14], in experiment [15] and in experiment [16] was inactive.

For `CCNc1cccc(C)c1`, the result in experiment [1], in experiment [2], in experiment [3], in experiment [4], in experiment [7] and in experiment [8] was inactive. Moreover, the result in experiment [17], in experiment [9], in experiment [10], in experiment [11], in [12] and in [13] was inactive. The call in [14], in [15] and in experiment [16] was inactive. Further, the AC50 in [5] was 60.8 µM (active).

`O=c1c(O)c(-c2ccc(O)c(O)c2)oc2cc(O)cc(O)c12`: the outcome in experiment [1], in experiment [2], in [3], in experiment [4], in experiment [8] and in experiment [17] was inactive. The compound was called inactive in [9], in experiment [11], in experiment [12], in experiment [13], in experiment [14] and in experiment [15]. For the same compound, the compound was called inactive in experiment [16]. Also, the AC50 in experiment [18] was 76.2 µM (active).
